# Data: PubChem BioAssay (NCI)
# Compounds without any hit were thinned out: in the full panel of roughly 83,000, 20% have a hit.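 Cells were grown in 96-well plates and exposed to the test compound at a single concentration for 48 hours; results are reported as percent growth, with values below 10 considered active.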 Unmarked numbers belong to inactive results. Activity calls are given as the source filed them.
# Columns and labels:
# Assay in all cases: NCI-60 one-dose screen, 48 h (100 = growth as untreated, 0 = no growth, -100 = all killed)
# [1] = test system: NCI-H23 lung
# [2] = test system: NCI-H226 lung
# [3] = test system: NCI-H322M lung; conditions: 10 µM unless noted
# [4] = test system: HOP-62 NSCLC
# [5] = test system: NCI-H460 lung
# [6] = test system: HOP-92 NSCLC
# [7] = test system: NCI-H522 lung
# [8] = test system: A549/ATCC NSCLC
# [9] = test system: 786-0 renal
# [10] = test system: COLO 205 colon
# [11] = test system: DU-145 prostate
# [12] = test system: K-562 leukemia
# [13] = test system: MALME-3M melanoma
# [14] = test system: MDA-MB-231 breast
# [15] = test system: RXF 393 renal
# [16] = test system: SF-268 CNS
# [17] = test system: SF-295 CNS
# [18] = test system: SF-539 CNS
# [19] = test system: UACC-257 melanoma
# [20] = test system: M14 melanoma
smiles,measurement,setting,value
CC(=O)/C=C/c1ccc(N(C)Cc2ccc(C(C)(C)C)cc2)cc1,growth,[1]; 10 µM,75.5%
same,growth,[1]; 100 µM,-10.1% (active)
same,growth,[2]; 10 µM,85.1%
same,growth,[2]; 100 µM,-82.3% (active)
same,growth,[3],-64.5% [100 µM] (active)
same,growth,[4]; 10 µM,97.6%
same,growth,[4]; 100 µM,-34.8% (active)
same,growth,[5]; 10 µM,96.9%
same,growth,[5]; 100 µM,-63.7% (active)
same,growth,[6]; 10 µM,77.3%
same,growth,[6]; 100 µM,-92.6% (active)
same,growth,[7]; 10 µM,77.1%
same,growth,[7]; 100 µM,-76.4% (active)
same,growth,[8]; 10 µM,89.6%
same,growth,[8]; 100 µM,-48.6% (active)
same,growth,[9]; 10 µM,97.3%
same,growth,[9]; 100 µM,-75% (active)
same,growth,[10]; 10 µM,113%
same,growth,[10]; 100 µM,-72% (active)
same,growth,[11]; 10 µM,96.6%
same,growth,[11]; 100 µM,0.731% (active)
same,growth,[12]; 10 µM,59.5%
same,growth,[12]; 100 µM,-12.4% (active)
same,growth,[13]; 10 µM,89.3%
same,growth,[13]; 100 µM,-88.1% (active)
same,growth,[14]; 10 µM,103%
same,growth,[14]; 100 µM,-70.6% (active)
same,growth,[15]; 10 µM,106%
same,growth,[15]; 100 µM,-90.6% (active)
same,growth,[16]; 10 µM,102%
same,growth,[16]; 100 µM,-76.8% (active)
same,growth,[17]; 10 µM,88.9%
same,growth,[17]; 100 µM,-30.4% (active)
same,growth,[18]; 10 µM,98.9%
same,growth,[18]; 100 µM,-69% (active)
same,growth,[19]; 10 µM,84.6%
same,growth,[19]; 100 µM,-76.5% (active)
same,growth,[20]; 10 µM,79.5%
same,growth,[20]; 100 µM,-65.3% (active)
COc1ccc(C(=O)/C=C/c2ccc(OCc3cccc(C(F)(F)F)c3)c(OC)c2)cc1OC,growth,[1]; 10 µM,69.9%
same,growth,[1]; 100 µM,11.1%
same,growth,[2]; 10 µM,81.4%
same,growth,[2]; 100 µM,-12.8% (active)
same,growth,[3],11.7% [100 µM]
same,growth,[4]; 10 µM,111%
same,growth,[4]; 100 µM,5.03% (active)
same,growth,[5]; 10 µM,78.9%
same,growth,[5]; 100 µM,6.09% (active)
same,growth,[6]; 10 µM,79.4%
same,growth,[6]; 100 µM,-17.4% (active)
same,growth,[7]; 10 µM,53.8%
same,growth,[7]; 100 µM,-18.5% (active)
same,growth,[8]; 10 µM,73.1%
same,growth,[8]; 100 µM,14.9%
same,growth,[9]; 10 µM,122%
same,growth,[9]; 100 µM,-3.87% (active)
same,growth,[10]; 10 µM,103%
same,growth,[10]; 100 µM,23.2%
same,growth,[11]; 10 µM,72.7%
same,growth,[11]; 100 µM,19.4%
same,growth,[12]; 10 µM,39.1%
same,growth,[12]; 100 µM,12.2%
same,growth,[13]; 10 µM,97.7%
same,growth,[13]; 100 µM,23.5%
same,growth,[14]; 10 µM,79.9%
same,growth,[14]; 100 µM,-12.9% (active)
same,growth,[15]; 10 µM,97.7%
same,growth,[15]; 100 µM,-13% (active)
same,growth,[16]; 10 µM,86.4%
same,growth,[16]; 100 µM,14.6%
same,growth,[17]; 10 µM,98.2%
same,growth,[17]; 100 µM,21.7%
same,growth,[18]; 10 µM,103%
same,growth,[18]; 100 µM,12%
same,growth,[19]; 10 µM,93.9%
same,growth,[19]; 100 µM,28.7%
same,growth,[20]; 10 µM,85.3%
same,growth,[20]; 100 µM,35.4%
Nc1ccc(-c2nc3ccc4[nH]ncc4c3c3c2CCCC3)cc1F,growth,[1]; 10 µM unless noted,19.7%
same,growth,[2]; 10 µM unless noted,42.2%
same,growth,[3],41.3%
same,growth,[4]; 10 µM unless noted,23.1%
same,growth,[5]; 10 µM unless noted,24.8%
same,growth,[6]; 10 µM unless noted,55.4%
same,growth,[7]; 10 µM unless noted,22.5%
same,growth,[8]; 10 µM unless noted,11.7%
same,growth,[9]; 10 µM unless noted,37%
same,growth,[10]; 10 µM unless noted,12.4%
same,growth,[11]; 10 µM unless noted,38.6%
same,growth,[12]; 10 µM unless noted,30.2%
same,growth,[13]; 10 µM unless noted,28.3%
same,growth,[14]; 10 µM unless noted,37.6%
same,growth,[15]; 10 µM unless noted,-13% (active)
same,growth,[16]; 10 µM unless noted,39.9%
same,growth,[17]; 10 µM unless noted,37.8%
same,growth,[18]; 10 µM unless noted,24.5%
same,growth,[19]; 10 µM unless noted,26.6%
same,growth,[20]; 10 µM unless noted,24.9%
Nc1n[nH]c2cccc(C#Cc3cccc(NC(=O)c4ccc(N5CCOCC5)c(C(F)(F)F)c4)c3)c12,growth,[1]; 10 µM unless noted,13.5%
same,growth,[2]; 10 µM unless noted,-0.121% (active)
same,growth,[3],10.4%
same,growth,[4]; 10 µM unless noted,16.8%
same,growth,[5]; 10 µM unless noted,18.7%
same,growth,[6]; 10 µM unless noted,-47.1% (active)
same,growth,[7]; 10 µM unless noted,9.42% (active)
same,growth,[8]; 10 µM unless noted,13%
same,growth,[9]; 10 µM unless noted,-39.4% (active)
same,growth,[10]; 10 µM unless noted,-18.2% (active)
same,growth,[11]; 10 µM unless noted,25.7%
same,growth,[12]; 10 µM unless noted,0.995% (active)
same,growth,[13]; 10 µM unless noted,11.2%
same,growth,[14]; 10 µM unless noted,-22.3% (active)
same,growth,[15]; 10 µM unless noted,-66% (active)
same,growth,[16]; 10 µM unless noted,23.4%
same,growth,[17]; 10 µM unless noted,-36.9% (active)
same,growth,[18]; 10 µM unless noted,-56% (active)
same,growth,[19]; 10 µM unless noted,17.6%
same,growth,[20]; 10 µM unless noted,3.69% (active)
Cc1ccc(NC(=O)N/C(N)=N/c2nc(=O)c3ccccc3s2)cc1,growth,[1]; 10 µM unless noted,94.1%
same,growth,[2]; 10 µM unless noted,91.3%
same,growth,[3],93.9%
same,growth,[4]; 10 µM unless noted,91.7%
same,growth,[5]; 10 µM unless noted,88.8%
same,growth,[6]; 10 µM unless noted,86.4%
same,growth,[7]; 10 µM unless noted,95.3%
same,growth,[8]; 10 µM unless noted,103%
same,growth,[9]; 10 µM unless noted,98.6%
same,growth,[10]; 10 µM unless noted,103%
same,growth,[11]; 10 µM unless noted,108%
same,growth,[12]; 10 µM unless noted,57%
same,growth,[13]; 10 µM unless noted,93.9%
same,growth,[14]; 10 µM unless noted,86%
same,growth,[15]; 10 µM unless noted,99%
same,growth,[16]; 10 µM unless noted,102%
same,growth,[17]; 10 µM unless noted,101%
same,growth,[18]; 10 µM unless noted,95.5%
same,growth,[19]; 10 µM unless noted,103%
same,growth,[20]; 10 µM unless noted,92.4%
